Rows were chosen to be rich in hits. Some 2.1% of all compounds tested hit in one or more screens of this group.
HSV replic up – enhancers of HSV replication in host cells, fold increase, host cell viability | HSV replication augmentation in cells | maximum fold increase | 220,000 compounds, 0.005% hits; in the data active = maximum fold increase above about 1.5; inconclusive = no clear call, values can overlap the other calls; tested in PC3 cells
HMGR II inh – inhibitors of E. faecalis class II HMGR, primary screen, biochemical, Enterococcus faecalis; inhibition, % at 10 µM; 190,000 compounds, 0.41% hits; purified E. faecalis HMGR, NADPH absorbance 340 nm kinetic; HMG-CoA reductase (Enterococcus faecalis, mvaE);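 active = inhibition above a set limit, the median over all tested compounds plus 3 SD, cut at about 9.5% in these data; inconclusive = no clear call, values can overlap the other calls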;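 also: enzyme runs in reverse so mevalonate oxidation gives rising NADPH absorbance; 0% = complete reaction with DMSO and 100% = background rate lacking mevalonate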
Calpain2 inh – inhibitors of pig calpain II, primary screen, biochemical, fluorogenic peptide substrate, 1536-well; 220,000 compounds, 0.37% hits; inhibition, % at 16 µM; AID 1236, 2008; purified calpain II, 30 min;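 active = inhibition above about 50%, limit read from the data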
Arbovirus inh – antivirals against arbovirus infection, primary screen, cell-based, full library, 10K replicate subset. arbovirus infection cell-based antiviral screen. inhibition, % at 10 µM. 200,000 compounds, 0.37% hits; in the data active = inhibition above about 30%
ROMK mod – ROMK potassium channel modulators, primary screen, cell-based, thallium flux, MLSMR library. ATP-sensitive inward rectifier potassium channel 1 (Homo sapiens), P48048. B-score at 10 µM. Tet-inducible ROMK, thallium flux fluorescence; actives lie on both sides. 130,000 compounds, 2% hits. AID 1918, 2009;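 active = signal ratio slope over the read window, or its plate-corrected B-score, at least 3 SD from the plate mean, either direction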;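 also: B-score of the F/F0 ratio slope over 7 to 12 s after thallium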
Target sequence (P48048 whole entry, looked up): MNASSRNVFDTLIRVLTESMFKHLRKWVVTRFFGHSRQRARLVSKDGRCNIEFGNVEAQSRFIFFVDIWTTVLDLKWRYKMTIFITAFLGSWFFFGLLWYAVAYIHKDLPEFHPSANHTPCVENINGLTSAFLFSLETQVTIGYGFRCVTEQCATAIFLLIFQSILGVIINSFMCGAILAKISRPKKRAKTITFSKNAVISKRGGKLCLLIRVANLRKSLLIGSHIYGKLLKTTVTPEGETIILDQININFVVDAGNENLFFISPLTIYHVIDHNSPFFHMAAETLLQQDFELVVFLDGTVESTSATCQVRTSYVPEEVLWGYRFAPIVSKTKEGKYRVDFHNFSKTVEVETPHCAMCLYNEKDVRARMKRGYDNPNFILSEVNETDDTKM
ROMK retest – ROMK channel modulator hit retest, confirmation, cell-based, thallium flux, duplicate, resupplied hits; shares compounds with ROMK mod; fluorescence ratio; hits give low values; normalized thallium flux (F/F0 slope) at 10 µM; 3,000 compounds, 54% hits; AID 1917, 2009;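 active = Flux at 10 µM at least 3 SD below or above vehicle control mean in one or both replicates; inconclusive = no clear call, values can overlap the other calls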
Numbers without * were called inactive.

How did CCOC(=O)C1CCCN(Cc2nc(CC3CC3)no2)C1 (configuration not stated) do in these assays?
HSV replic up: inactive; Calpain2 inh: 16; ROMK mod: 0.092

What do the screens show for `Cc1onc(NC(=O)c2ccc(Cl)cc2Cl)c1Br`?
HSV replic up: inactive; HMGR II inh: 4; Calpain2 inh: -14; Arbovirus inh: -1; ROMK mod: -0.96

What do the screens show for `CCCCN(C(=O)c1cccc2c(=O)c(C)c(-c3ccccc3)oc12)c1ccccc1`?
HSV replic up: inactive; HMGR II inh: -4; Calpain2 inh: 43; Arbovirus inh: -31; ROMK mod: -3.7*; ROMK retest: 0.063*

Results for CCN=c1scc(-c2ccc3c(c2)NC(=O)CO3)n1N=C1CCCC1 ?
HSV replic up: inactive; HMGR II inh: -8; Calpain2 inh: -39; Arbovirus inh: -9; ROMK retest: 0.079

How did COC(=O)c1ccc(NC(=O)c2sc3nc(-c4ccccc4)cn3c2C)cc1 do in these assays?
HMGR II inh: 1; Calpain2 inh: -69; Arbovirus inh: -11; ROMK retest: inconclusive

Results for C[C@H]1[C@H](C)CC[C@]2(C)CC[C@]3(C)C(=CC[C@@H]4[C@@]5(C)CC[C@@H](O)[C@](C)(C(=O)O)[C@@H]5CC[C@]43C)[C@H]12 ?
HSV replic up: inactive; Calpain2 inh: 28; ROMK retest: 0.081

What do the screens show for `NC(=O)c1cc(N=Nc2c(N)[nH]n(-c3c(Cl)cc(Cl)cc3Cl)c2=O)ccc1Cl`?
HSV replic up: inactive; HMGR II inh: -5; Calpain2 inh: 13; Arbovirus inh: 4; ROMK mod: 0.11

Results for CC(=O)Nc1cccc2c1C(=O)N(c1ccc(C)cc1)C2=O ?
HSV replic up: inactive; HMGR II inh: -1; Calpain2 inh: -22; Arbovirus inh: 4; ROMK mod: -2.7*; ROMK retest: 0.076

Results for Cc1cccc(OCC(=O)Nc2ccccc2C(=O)N2CCOCC2)c1 ?
HSV replic up: inactive; HMGR II inh: 1; Calpain2 inh: 21; Arbovirus inh: -5; ROMK mod: 3.1*; ROMK retest: inconclusive

Results for O=C(Nc1ccc2c(c1)nc1n2CCN(C2CCCCC2)C1)NC1CCCCC1 ?
HSV replic up: inactive; HMGR II inh: -3; Calpain2 inh: -351; Arbovirus inh: -12; ROMK mod: -3.1*; ROMK retest: 0.042*

How did Cc1cccc(NC(=O)N2CCN(Cc3ccc4c(c3)OCO4)CC2)c1C do in these assays?
HSV replic up: inactive; HMGR II inh: 0; Calpain2 inh: -7; Arbovirus inh: -12

How did O=c1oc2ccccc2cc1-c1nc(-c2cccs2)cs1 do in these assays?
HSV replic up: inactive; HMGR II inh: -1; Calpain2 inh: -66; Arbovirus inh: -1; ROMK mod: -4.5*; ROMK retest: 0.018*

How did Cc1ccc2c(c1)N(C(=O)CSc1nncn1C)C(C)(C)c1ssc(=S)c1-2 do in these assays?
HSV replic up: inactive; HMGR II inh: 2; Calpain2 inh: -58; Arbovirus inh: -12

What do the screens show for `COC(=O)c1ccc(-c2sc3nc(N4CCOCC4)c4c(c3c2N)CCCC4)o1`?
HSV replic up: inactive; HMGR II inh: 0; Calpain2 inh: -185; Arbovirus inh: 1; ROMK mod: -4.3*; ROMK retest: 0.058*

What do the screens show for `S=c1[nH]nc(-c2cc(-c3ccccc3)n[nH]2)n1/N=C/C(Br)=C/c1ccccc1`?
HSV replic up: inactive; Calpain2 inh: 7

How did CCCCOc1ccc(C(=O)N/N=C/c2ccc(OCCN3CCCCC3)c(OC)c2)cc1 do in these assays?
HSV replic up: inactive; HMGR II inh: -1; Calpain2 inh: -7; Arbovirus inh: -34

What do the screens show for `c1csc(-c2noc(CN3CCc4sccc4C3)n2)c1`?
HSV replic up: inactive; HMGR II inh: 3; Calpain2 inh: -13; Arbovirus inh: -7; ROMK mod: -0.0076

Results for COc1cc(C#N)c(NC(=O)CN2CCC(C(N)=O)CC2)cc1OC ?
HSV replic up: inactive; HMGR II inh: -9; Calpain2 inh: 16; Arbovirus inh: 0; ROMK mod: 2.1
